Compound activity as filed in PubChem BioAssay.
TCR activator – activates T cell receptor signaling; primary human leukocytes, anti-CD3, IL-2 HTRF, 48 h; 330,000 tested, under 10 active; AID 504894; Potency, µM (doses to about 9.22 µM), for the others: at the highest dose activation of IL-2 secretion, actives largely listed as activators; note: % of control where 0% means no effect
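48 hr co-incubation of compounds, a-CD3 beads and primary human leukocytes; IL-2 quantified homogeneously by HTRF with anti-IL-2 K and d2 conjugates.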
IMPase Li cell – cell-permeable IMPase inhibitors with lithium potentiation. CHO-M1 cells, IP1 TR-FRET (IP-One), carbachol + lithium. Potency, µM (top dose mostly 59.4 µM), for the others: top-dose activity, negative = IMPase inhibition, usual class: inhibitors. hit rate 0.35% among 210,000. AID 1457;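 note: IP1 builds up when IMPase is blocked and the TR-FRET signal falls; potency is the fitted concentration of half-maximal effect; plate controls were basal vehicle for no effect and high inhibitor control for full effect; nearly all actives have a fitted effect of over 50% in size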
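Steps: plate 2000 CHO-M1 cells per well and culture 16–30 h; add compound and lithium; incubate 30 min, 37C; add d2-IP1 tracer and Eu cryptate anti-IP1 antibody in lysis buffer; read after 10 min at room temperature.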
Lamin A splicing – LMNA splicing modulation. HeLa LMNA splicing GFP/RFP minigene ratio, 48 h. Potency, µM (top dose mostly 46.1 µM), without a hit: top-dose ratio change, negative = inhibition, usual class: inhibitors. hit rate 0.01% among 200,000. AID 1487; active = well fitted inhibition curve with a large enough effect in the signal ratio, with a control signal flat, not every such curve was filed as active; inconclusive = small, poorly fitted or top-dose-only effect, or effect the other way, or a change in a side signal; the % refers to the signal ratio; note: potency is the fitted concentration of half-maximal effect; % is set by controls: 0 for no effect and ±100 for the full control effect
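Read-out is the ratio of GFP to DsRed2 object intensity, acquired by 488 nm laser-scanning cytometry on HeLa lamin A-EGFP minigene reporter cells. Compound incubation 48 hrs at 37 °C in Opti-MEM with 2% FBS; DMSO 0.5% final.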
Luc counter – Kinase-Glo luciferase inhibition (counter-screen); hit rate 0.28% among 200,000; Q27757; Potency, µM (titrated, usually from 38.3 µM), without a hit: at the top dose activity change, negative = inhibition, most hits filed as inhibitors; Kinase-Glo luciferase, ATP luminescence, 8 min; note: potency is the fitted concentration of half-maximal effect; % is set by controls: 0 for no effect and ±100 for the full control effect; nearly all actives have a fitted effect of over 60% in size
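Kinase-Glo luciferase light output from ATP and luciferin was measured with 10 uM ATP, within the enzyme's linear range. Buffer: 50 mM imidazole pH 7.2, 50 mM KCl, 7 mM MgCl2, 0.01% Tween 20, 0.05% BSA; luminescence read after 8 min at ambient temperature.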
Numbers without * were called inactive; ? = inconclusive; . = no result shown; [ ] = another dose, or the depositor's remark. Only some compounds are listed: those with a hit (about 0.34% of all), similar ones and a draw of the others. Unless noted, calls come from the whole dose curve; as a rule, active = well fitted curve in the direction sought with a large enough effect; inconclusive = small, poorly fitted or top-dose-only effect, or another doubt; inactive = no such curve, though single readings can be large; an effect the other way counts as inactive or inconclusive.

SMILES	TCR activator	IMPase Li cell	Lamin A splicing	Luc counter
O=C(NN=C1CCCC1)c1n[nH]c2c1CCC2	1%	0%	.	?
CCOC(=O)N1CCN(c2ccc(O)cc2)CC1	-3%	33%[38.3 µM]	13µM*	-3%
Cc1cc(COc2ccccc2)oc1C(=O)O	-3%	.	.	.
N#Cc1sc2nc(-c3ccccc3)cc(C(F)(F)F)c2c1N	5%	-13%	.	0%
COc1ccccc1N/C=C/c1onc(C)c1[N+](=O)[O-]	2%	11%	-6%[46 µM]	11µM*
CN(C)c1ccc(N=Cc2ccco2)cc1	15%	174%[38.3 µM]	?	11µM*
CCOC(=O)c1ccccc1NC(=O)c1cncc(Br)c1	-2%	1.3µM*	-15%	-13%
C/C=C\C[C@@H](C)[C@@H](O)[C@H]1C(=O)N[C@@H](CC)C(=O)N(C)CC(=O)N(C)[C@@H](CC(C)C)C(=O)N[C@@H](C(C)C)C(=O)N(C)[C@@H](CC(C)C)C(=O)N[C@@H](C)C(=O)N[C@H](C)C(=O)N(C)[C@@H](CC(C)C)C(=O)N(C)[C@@H](CC(C)C)C(=O)N(C)[C@@H](C(C)C)C(=O)N1C	.	7%	.	1%
COc1ccc(S(=O)(=O)N(CC(=O)N2CCN(C)CC2)c2ccc(C)cc2)cc1OC	3%	18%[38.3 µM]	15%	2%
Nc1ccccc1-c1nnc(SCC(=O)Nc2ccccc2OC(F)F)[nH]c1=O	-3%[46.1 µM]	.	.	.
CCN(CC(=O)NC(C)(C)C)C(=O)C(c1ccccc1)c1ccccc1	5%	14%	.	-1%
CCn1c(C)nc2cc(-c3nc4n(n3)Cc3ccccc3-4)ccc21	5%	19%[38.3 µM]	-11%	2.2µM*
Cc1nn(-c2ccccc2)c2c1C1(C(=O)N(C(C)C)c3ccccc31)C(C#N)=C(N)O2 (stereo not drawn)	-3%	38%[38.3 µM]	0%	-2%
Cc1nn(-c2ccccc2)c2c1N(CCCC(=O)NC(C)c1ccccc1)C(=O)CS2 (stereo not drawn)	.	.	2%[46 µM]	.
CN(C)c1ccc(/C=C/c2ccc3ccccc3n2)cc1	-3%	.	.	.
CCC(NC(=O)c1ccncc1)c1ccccc1 (stereo not drawn)	-4%	.	.	.
Cc1ccc(C2C(C#N)=C(N)SC(N)=C2C#N)c(C)c1	-12%	7.9µM*	?	2%
CSc1cccc(NC(=O)CN(C)S(=O)(=O)c2cnc[nH]2)c1	-8%	.	.	.
COCCn1c(=NC(=O)c2sc3ccccc3c2Cl)sc2cc(S(N)(=O)=O)ccc21	-21%[46.1 µM]	11µM*	3%	-1%
Cc1ccc(CNC(=O)C2CCN(c3ncnc4c3nc3n4CCCCC3)CC2)cc1	.	.	10%[46 µM]	.
O=C(N/N=C/c1ccc(F)cc1)c1cccc(NC(=O)c2ccccc2Cl)c1	5%	.	.	.
COC(=O)c1cc(=O)nc2sccn12	-5%	-8%[38.3 µM]	7%	2%
Cc1ccc(-c2cc(C(=O)Nc3nn[nH]n3)c3ccccc3n2)cc1	-1%	0%[38.3 µM]	4%	-4%
O=C(c1ccc(Cl)cc1)c1nnc(-c2ccncc2)o1	-3%	10µM*	?	5%
Cc1nn(CCc2nn[nH]n2)c2nc(C(F)(F)F)cc(C(F)(F)F)c12	0%	-8%[38.3 µM]	9%	3%
SMILES	TCR activator	IMPase Li cell	Lamin A splicing	Luc counter
Cc1ccc(-c2nc3n(n2)Cc2ccccc2-3)cc1	2%[46.1 µM]	-1%	?	?
COc1ccc(-c2nc3cnc(Oc4ccccc4)nc3n(CCC#N)c2=O)cc1	.	10µM*	?	.
c1cncc(-c2cccnc2)c1	-3%	14µM*	9%	-4%
OC1CNc2c(ccc3ccccc23)C1 (stereo not drawn)	5%	.	.	.
COC(=O)c1nn(-c2ccc3c(c2)CCN3C(C)=O)cc1O	0%	-21%[38.3 µM]	-2%	11µM*
Cn1c(=O)c(Sc2ccccc2)c(O)c2ccccc21	-17%	.	.	.
CCOC(=O)c1cc(-c2ccccc2)n(-c2cccc(C(=O)Nc3cccc(SC)c3)c2)c1C	.	.	21%[46 µM]	.
COc1ccc(C(=O)NNC(=O)c2ccccn2)cc1	0%[46.1 µM]	3%	-1%	0.63µM*
Cc1ccc(-c2nc(NC(=O)CSc3nnnn3-c3ccccc3)ns2)cc1	9%	10µM*	15%	-8%
Cc1cccc(NC(=O)c2onc3c2CCCC3)c1C	3%	15%[38.3 µM]	-7%	-12%
N#Cc1cc2c(nc1SCc1ccccc1)CCCC2	-1%	16µM*	-3%	4%
CCOc1ccc(C(=O)Nc2cc(C)ccn2)cc1	0%	12%	.	13µM*
COc1ccccc1-c1nnc(NC(=O)OCC(C)C)s1	3%	11µM*	-6%	-2%
COc1cc(Cl)c(C)cc1NC(=O)c1ccc(NS(=O)(=O)c2ccc(F)c(F)c2)cc1	-3%	5.6µM*	.	0%
